Test results from PubChem BioAssay AID686915 (National Center for Advancing Translational Sciences (NCATS), 2013).
Where “and” joins values, the source holds several entries; their conditions need not be identical. Identical values can stand only once. Records with an inconclusive call do not appear. Calls of active or inactive are those of the source. Calls follow the shape of the dose curve; as a rule, active = well fitted inhibition curve with a large enough effect; inconclusive = small, poorly fitted or top-dose-only effect; inactive = no such curve, though single readings can be large or run the other way.

experiment: qHTS screen for inhibitors of ELG1-dependent DNA repair in human embryonic kidney (HEK293T) cells expressing luciferase-tagged ELG1: MMS Stimulated Assay for probe SAR; settings: HEK293T ELG1-luciferase reporter, 16 h; series mostly up to 46.1 µM; activity change, negative = inhibition: at the top concentration
Description: Cancer cells divide rapidly compared to normal cells in the body. During cell division, cancer cells need to duplicate their genome by DNA replication. The failure of genome duplication leads to cancer cells' death. Therefore, inhibitors of DNA replication could specifically kill cancer cells. Based on this concept, many chemotherapeutic agents were developed and have been used to treat cancer patients. However, there are a limited number of agents available in the clinical setting, and some of those that do exist have low efficacy and severe side effects. Therefore, if we can find the compounds that effectively block DNA replication either by directly damaging DNA or by inhibiting other cellular mechanisms, the options for cancer treatment will be broadened. With this in mind, we developed a quantitative high-throughput ELG1-luciferase reporter gene assay. Small molecules that specifically block ELG1 function in response to DNA damage can be identified by monitoring the suppression of luciferase activity. Since ELG1 defines a pathway for repairing DNA damage, agents blocking ELG1 function can be used to sensitize cancer cells to chemotherapeutic agents whose mechanism of action involves the induction of DNA damage. NIH Molecular Libraries Probe Production Network [MLPCN] NIH Chemical Genomics Center [NCGC] MLPCN Grant: R03 MH092164 Assay Provider: Kyungjae Myung, NHGRI, NIH
ELG1-luc HEK293T cells will be seeded in 1536-well plates at a density of 2,000 cells / well. Approximately 5 hours after plating, compounds will be added to the plate by pin tool transfer and MMS will be added by FRD dispenser (final concentration of MMS = 10 µM). 16 hours following the addition of the compounds, luciferase activity will be measured using Amplight reagent.

SMILES | activity change, negative = inhibition | Potency
Cc1cnccc1-c1nc(Nc2ccc(F)c(F)c2)c2ccccc2n1 | 23.2% (inactive) | 
COc1cnccc1-c1nc(Nc2ccc(F)c(F)c2)c2ccccc2n1 |  | 13.2 µM (active)
O=c1cc(-c2nc(Nc3ccc(F)c(F)c3)c3ccccc3n2)cc[nH]1 | -7.61% (inactive) | 
Cc1ccc(Nc2nc(-c3ccncc3)nc3ccccc23)cc1F | -27.9% (inactive) | 
Fc1cc(Nc2nc(-c3ccncc3)nc3ccccc23)ccc1-c1ccc2[nH]ncc2c1 | -10.2% (inactive) | 
Fc1cc(Nc2nc(-c3ccncc3)nc3ccccc23)ccc1-c1ccnc(C(F)(F)F)c1 | -2.36% (inactive) | 
Cc1cc(-c2nc(Nc3ccc(F)c(F)c3)c3ccccc3n2)ccn1 | 14.4% (inactive) | 
Fc1cc(Nc2nc(-c3ccncc3)nc3ccccc23)ccc1C(F)(F)F |  | 8.33 µM (active) and 13.2 µM (active)
Fc1cc(Nc2nc(-c3ccncc3)nc3ccccc23)ccc1-c1cn[nH]c1 | -11.2% (inactive) | 
Fc1ccc(Nc2nc(-c3ccnc(N4CCCCC4)c3)nc3ccccc23)cc1F | -17% (inactive) | 
Fc1cc(Nc2nc(-c3ccncc3)nc3ccccc23)ccc1-c1cncnc1 | 6.48% (inactive) | 
Fc1ccc(Nc2nc(-c3ccnc(C(F)(F)F)c3)nc3ccccc23)cc1F |  | 18.7 µM (active)
Fc1cc(Nc2nc(-c3ccncc3)nc3ccccc23)ccc1N1CCNCC1 | -12% (inactive) | 
COc1cc(Nc2nc(-c3ccncc3)nc3ccccc23)ccc1N1CCN(C)CC1 | 7.99% (inactive) | 
COc1ccc(Nc2nc(-c3ccncc3)nc3ccccc23)cc1F | -8.77% (inactive) | 
Fc1cc(Nc2nc(-c3ccncc3)nc3ccccc23)ccc1-c1cccnc1 | 8.42% (inactive) | 
Fc1cc(Nc2nc(-c3ccncc3)nc3ccccc23)ccc1-c1cccc(OC(F)(F)F)c1 |  | 23.5 µM (active)
COc1nccc(-c2nc(Nc3ccc(F)c(F)c3)c3ccccc3n2)c1Cl | 17.5% (inactive) | 
COc1ccc(-n2c(C)c(C(C)=O)c3ccccc32)cc1 |  | 7.43 µM (active) and 6.62 µM (active)
COc1cc(-c2nc(Nc3ccc(F)c(F)c3)c3ccccc3n2)ccn1 | 17.9% (inactive) | 

SMILES | activity change, negative = inhibition | Potency
Fc1cc(Nc2nc(-c3ccncc3)nc3ccccc23)ccc1-c1cccc(C(F)(F)F)c1 |  | 18.7 µM (active)
Fc1cc(-c2nc(Nc3ccc(F)c(F)c3)c3ccccc3n2)ccn1 | -19.4% (inactive) | 
O=[N+]([O-])c1ccc(-c2nc(Nc3ccc(F)c(F)c3)c3ccccc3n2)cc1 | -7.96% (inactive) | 
CN1CCN(c2cc(-c3nc(Nc4ccc(F)c(F)c4)c4ccccc4n3)ccn2)CC1 |  | 23.5 µM (active)
CN1CCN(c2ccc(Nc3nc(-c4ccncc4)nc4ccccc34)cc2F)CC1 | -13.1% (inactive) | 
Fc1cc(Nc2nc(-c3ccncc3)nc3ccccc23)ccc1N1CCCCC1 |  | 18.7 µM (active)
Fc1cc(Nc2nc(-c3ccncc3)nc3ccccc23)ccc1-c1cccc(OC(F)F)c1 | 7.46% (inactive) | 
c1ccc2c(Nc3ccn[nH]3)nc(-c3ccncc3)nc2c1 |  | 4.69 µM (active)
Fc1cc(Nc2nc(-c3ccncc3)nc3ccccc23)ccc1OCC(F)(F)F | -19.7% (inactive) | 
COc1cc(-c2nc(Nc3ccc(F)c(F)c3)c3ccccc3n2)c(F)cn1 |  | 8.33 µM (active)
Fc1ccc(-c2ccc(Nc3nc(-c4ccncc4)nc4ccccc34)cc2F)c(Cl)c1 |  | 11.8 µM (active)
Fc1ccc(Nc2nc(-c3ccncc3Cl)nc3ccccc23)cc1F | -16.3% (inactive) | 
Fc1cc(Nc2nc(-c3ccncc3)nc3ccccc23)ccc1-c1ccncc1 | 16.6% (inactive) | 
COc1ccc(-c2ccc(Nc3nc(-c4ccncc4)nc4ccccc34)cc2F)cc1F | 3.92% (inactive) | 
Fc1cc(Nc2nc(-c3ccncc3)nc3ccccc23)ccc1-c1ccc(F)c(F)c1F | 13% (inactive) | 
N#Cc1cnccc1-c1nc(Nc2ccc(F)c(F)c2)c2ccccc2n1 |  | 5.26 µM (active)
Fc1cc(Nc2nc(-c3ccncc3)nc3ccccc23)ccc1-n1cncn1 |  | inactive
Cc1cc(-c2nc(Nc3ccc(F)c(F)c3)c3ccccc3n2)cc(C)n1 | 10.5% (inactive) | 
Fc1ccccc1-c1ccc(Nc2nc(-c3ccncc3)nc3ccccc23)cc1F |  | 16.6 µM (active)
Cc1nc2ccc(Nc3nc(-c4ccncc4)nc4ccccc34)cc2s1 | 10.6% (inactive) | 
